Shown are actives, neighbours in structure and some others; about 1.2% of the full set was active somewhere.
RGS16-Gao: modulators of RGS16 binding to Galphao, primary screen, biochemical, human proteins, multiplexed bead flow cytometry. Regulator of G-protein signaling 16 (Homo sapiens) + Guanine nucleotide-binding protein …. bead-based flow cytometry RGS16-Galphao binding, fluorescence; actives lie on both sides. binding response (% of control), % at 10 µM. actives 0.38% (n = 220,000). AID 1441, 2008;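 further: Galphao activated by GDP with aluminum fluoride before binding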
RGS8-Gao reg: RGS8-Galphao binding modulators, primary screen, biochemical, multiplexed bead flow cytometry. Guanine nucleotide-binding protein G(o) subunit alpha (Homo sapiens), P09471. actives lie on both sides. response (percent of control binding), % at 10 µM. actives 0.34% (n = 220,000); in the data active means response below about 60% or above about 140%; inactive means in between;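 further: Galphao activated as the GDP aluminium fluoride complex binding bead-coupled RGS8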
Target sequence (P09471 whole entry, looked up): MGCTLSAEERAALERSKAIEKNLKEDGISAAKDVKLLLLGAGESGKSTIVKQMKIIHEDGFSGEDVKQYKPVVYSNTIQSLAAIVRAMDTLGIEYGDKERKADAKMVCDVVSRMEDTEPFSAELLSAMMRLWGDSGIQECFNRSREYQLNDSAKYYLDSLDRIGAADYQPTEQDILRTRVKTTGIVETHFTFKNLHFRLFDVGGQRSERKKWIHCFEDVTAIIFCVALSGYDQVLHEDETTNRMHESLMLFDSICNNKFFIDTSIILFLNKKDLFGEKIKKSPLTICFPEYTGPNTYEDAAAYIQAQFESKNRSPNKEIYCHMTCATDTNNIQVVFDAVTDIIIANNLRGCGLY
RGS4-Gao reg: modulators of RGS4 binding to Galphao, primary screen, biochemical, multiplexed bead flow cytometry; Guanine nucleotide-binding protein G(o) subunit alpha (Homo sapiens), P09471; actives 0.33% (n = 220,000); actives lie on both sides; binding response (% of control), % at 10 µM; in the data active means binding response below about 49% or above about 150%; inactive means in between;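 further: fluorescent Galphao activated with aluminum fluoride binding bead-coupled RGS4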
RGS7-Gao reg: RGS7-Galphao binding modulators, primary screen, biochemical, multiplexed bead flow cytometry; Guanine nucleotide-binding protein G(o) subunit alpha (Homo sapiens), P09471; actives 0.35% (n = 220,000); binding response (% of control), % at 10 µM; actives lie on both sides; AID 1439, 2008; in the data active means binding response below about 49% or above about 150%; inconclusive means no clear call, values can overlap the other calls; inactive means in between;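 further: fluorescent Galphao held in activated GDP-AlF4 state binding bead-coupled RGS7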
Avidin bead fluor: green autofluorescence of compounds with avidin beads – biophysical, 488/530 nm, flow cytometry, artefact control, profiling panel. compound fluorescence 488/530 nm; active compounds read high. fluorescence (KMESF) at 10 µM. actives 0.38% (n = 220,000). AID 1775, 2009; in the data active means fluorescence above about 47
GSH bead fluor: compound fluorescence on glutathione beads, profiling panel, artefact control, biophysical, 488/530 nm, flow cytometry. GSH beads flow cytometry, compound fluorescence 488/530 nm; active compounds read high. fluorescence (KMESF) at 10 µM. actives 0.25% (n = 190,000). AID 1776, 2009; in the data active means fluorescence above about 89;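 further: glutathione beads carrying GST-tagged Bcl family fusion proteins plus one bare bead set; values are compound well signal with DMSO vehicle wells as background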
RGS4-Gao HTS: modulators of RGS–Galpha-o binding, primary screen, biochemical, multiplexed beads, flow cytometry, RGS4/7/8/16/19. RGS4–Galpha-o binding response, % at 10 µM. actives 99% (n = 1,600). multiplexed bead flow cytometry. shares compounds with RGS16-Gao. AID 1504, 2009;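 further: fluorescently labeled Galpha-o bound to GDP with aluminium fluoride binding biotinylated RGS beads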
Avidin counter: disruption of biotin probe capture by avidin, counter-screen for RGS protein interaction modulators, biochemical, flow cytometry, bead-based; shares compounds with RGS16-Gao; inhibition, % at 10 µM; streptavidin beads, fluorescein-biotin binding; 1,700 tested, under 10 active;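 active means inhibition above 50%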;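 further: median green fluorescence of gated singlet beads compared with DMSO control wells; 0% = DMSO wells and 100% = complete loss of bead fluorescence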
RGS8-Gao single: RGS8-Galphao binding modulators, confirmation, biochemical, multiplexed bead flow cytometry, single concentration | AID 1836, 2009 | actives 3% (n = 1,700) | bead-based flow cytometry RGS8-Galphao binding, fluorescence; actives lie on both sides | binding response (% of control), % at 10 µM | shares compounds with RGS16-Gao; in the data active means binding response below about 72% or above about 130%; inactive means in between;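 further: Galphao activated as GDP AlF4 complex before binding bead RGS8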
RGS7-Gao confirm: RGS7-Galphao binding modulators, confirmation, biochemical, multiplexed bead flow cytometry, single concentration. shares compounds with RGS16-Gao. bead-based flow cytometry RGS7-Galphao binding; actives lie on both sides. response (percent of control binding), % at 10 µM. actives 7.8% (n = 1,700); in the data active means response below about 75% or above about 130%; inactive means in between;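 further: fluorescent Galphao activated with GDP and aluminum fluoride binding bead-coupled RGS7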
RGS16-Gao conf: modulators of RGS16-Galphao protein binding, confirmation, biochemical, single concentration, multiplexed bead flow cytometry; shares compounds with RGS16-Gao; bead-based flow cytometry; actives lie on both sides; response (% of control binding), % at 10 µM; actives 4% (n = 1,700); AID 1838, 2009; in the data active means response below about 74% or above about 130%; inactive means in between;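 further: Galphao activated as the GDP aluminium fluoride complex binding bead-coupled RGS16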
RGS4-Gao single: modulators of RGS4-Galphao protein binding, confirmation, biochemical, single concentration, multiplexed bead flow cytometry. shares compounds with RGS16-Gao. actives lie on both sides. binding response (% of control), % at 10 µM. actives 4% (n = 1,700). AID 1840, 2009; in the data active means binding response below about 74% or above about 130%; inactive means in between
RGS19-Gao conf: regulators of RGS19-Galphao binding, confirmation, biochemical, single point, multiplexed bead flow cytometry | actives 5% (n = 1,700) | AID 1841, 2009 | bead-based flow cytometry RGS19-Galphao binding; actives lie on both sides | response (percent of control binding), % at 10 µM | shares compounds with RGS16-Gao; in the data active means response below about 50% or above about 160%; inactive means in between;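 further: 100% = no compound control and 0% = blank background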
Target sequence (P09471 whole entry, looked up): as above
Target sequence (P49795 whole entry, looked up): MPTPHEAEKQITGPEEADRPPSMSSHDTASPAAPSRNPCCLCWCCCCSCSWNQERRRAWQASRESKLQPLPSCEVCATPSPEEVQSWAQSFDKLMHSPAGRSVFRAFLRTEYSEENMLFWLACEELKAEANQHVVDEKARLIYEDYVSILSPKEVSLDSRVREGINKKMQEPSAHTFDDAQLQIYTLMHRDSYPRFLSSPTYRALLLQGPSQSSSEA
Numbers without * were called inactive; [ ] = dose if it differs, or a comment. Unless noted, how the calls were made is not given here.

What do the screens show for `O=C(CSc1nc2ccc(Nc3nc(N4CCCC4)nc(N4CCCC4)n3)cc2s1)NCc1ccco1`?
RGS16-Gao: 100; RGS8-Gao reg: 102; RGS4-Gao reg: 101; RGS7-Gao reg: inconclusive; Avidin bead fluor: 7

How did COc1cc(CNc2ccc(S(N)(=O)=O)cc2)ccc1OCC(=O)NC1CCCCC1 do in these assays?
RGS16-Gao: 97; RGS8-Gao reg: 99; RGS4-Gao reg: 97; RGS7-Gao reg: 100; Avidin bead fluor: 7; GSH bead fluor: 12

What do the screens show for `COc1ccc(NC2(c3ccc(Cl)cc3)C(=O)c3ccccc3C2=O)cc1`?
RGS16-Gao: 100; RGS8-Gao reg: 101; RGS4-Gao reg: 98; RGS7-Gao reg: 100; Avidin bead fluor: 10; GSH bead fluor: 8

What do the screens show for `COc1ccc(NC(=O)Cn2cnc3ccccc3c2=O)cc1OC`?
RGS16-Gao: 113; RGS8-Gao reg: 88; RGS4-Gao reg: 101; RGS7-Gao reg: 94; Avidin bead fluor: 6; GSH bead fluor: 17

Results for COc1ccccc1NC(=O)N1CCC(c2nc3cc(C)c(C)cc3[nH]2)CC1 ?
RGS16-Gao: 111; RGS8-Gao reg: 104; RGS4-Gao reg: 104; RGS7-Gao reg: 104; Avidin bead fluor: 22; GSH bead fluor: 12

Results for Cc1cc(NC(=O)CSc2nc3c(c(=O)n2-c2ccc(Br)cc2)SCC3)no1 ?
RGS16-Gao: 36; RGS8-Gao reg: 82; RGS4-Gao reg: 86; RGS7-Gao reg: 92; Avidin bead fluor: 5; GSH bead fluor: 16

How did CCOc1cc(-c2nc(C)c(C(C)=O)n2O)ccc1OCC(=O)Nc1ccc(F)cc1 do in these assays?
RGS16-Gao: 114; RGS8-Gao reg: 103; RGS4-Gao reg: 110; RGS7-Gao reg: 158*[activator]; Avidin bead fluor: 64*; GSH bead fluor: 10; RGS4-Gao HTS: 110*; Avidin counter: -1; RGS8-Gao single: 93; RGS7-Gao confirm: 90; RGS16-Gao conf: 92; RGS4-Gao single: 101; RGS19-Gao conf: 77

How did CC1(C)CC(=O)C(C=NCCN2CCN(C(=O)CCl)CC2)=C(O)C1 do in these assays?
RGS16-Gao: 101; RGS8-Gao reg: 101; RGS4-Gao reg: 101; RGS7-Gao reg: inconclusive; Avidin bead fluor: 3

How did CCc1nnc(NC(=O)c2cccc(S(=O)(=O)N3CCc4ccccc43)c2)s1 do in these assays?
RGS16-Gao: 3.0*; RGS8-Gao reg: 19*; RGS4-Gao reg: 28*; RGS7-Gao reg: 23*; Avidin bead fluor: 0; GSH bead fluor: 22; Avidin counter: -2; RGS8-Gao single: 100; RGS7-Gao confirm: 91; RGS16-Gao conf: 100; RGS4-Gao single: 98; RGS19-Gao conf: 95

How did O=C(O)c1cc(C(F)(F)F)nc2c(C(F)(F)F)cccc12 do in these assays?
RGS16-Gao: 123; RGS8-Gao reg: 103; RGS4-Gao reg: 143; RGS7-Gao reg: 174*[activator]; Avidin bead fluor: 6; GSH bead fluor: 20; RGS4-Gao HTS: 143*

What do the screens show for `CC(=O)Nc1ccc(CN2CCCC(C(=O)c3ccc(C(F)(F)F)cc3)C2)cc1` (stereo unspecified)?
RGS16-Gao: 104; RGS8-Gao reg: 108; RGS4-Gao reg: 111; RGS7-Gao reg: 111; Avidin bead fluor: 5; GSH bead fluor: 17

Results for COC(C(=O)Nc1ccc(S(=O)(=O)Nc2c(C)cccc2C)cc1)c1ccccc1 (stereo unspecified) ?
RGS16-Gao: 106; RGS8-Gao reg: 100; RGS4-Gao reg: 102; RGS7-Gao reg: 102; Avidin bead fluor: 14; GSH bead fluor: 14

What do the screens show for `CSc1nnc(NC(=O)c2ccc(C)c(S(=O)(=O)N3CCOCC3)c2)s1`?
RGS16-Gao: 9.3*; RGS8-Gao reg: 12*; RGS4-Gao reg: 18*; RGS7-Gao reg: 14*; Avidin bead fluor: 0; GSH bead fluor: 29; Avidin counter: 2; RGS8-Gao single: 102; RGS7-Gao confirm: 104; RGS16-Gao conf: 104; RGS4-Gao single: 106; RGS19-Gao conf: 103

Results for NS(=O)(=O)c1ccc(CNC(=O)c2csc3c2CCCC3)cc1 ?
RGS16-Gao: 100; RGS8-Gao reg: 98; RGS4-Gao reg: 99; RGS7-Gao reg: 96; Avidin bead fluor: 11; GSH bead fluor: 19
